High-throughput results from PubChem BioAssay.
The full list was thinned out, with hits kept by preference.
IL-1B inflam inh: inflammasome signaling inhibition, IL-1 beta readout | THP-1 LPS/ATP IL-1B secretion, AlphaLISA, 16 h; stronger effect = lower value | activity change, % at 57.5 µM | 360,000 compounds, 4.7% hits | AID 743279; in the data active = activity change below about -50%; inconclusive = mostly about -30% to -49%
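Secreted IL-1B measured by AlphaLISA bead assay after 16 h compound exposure of THP-1 cells; compounds (final up to 57.5 uM) added 1 h before LPS (250 ng/mL) and ATP (1.25 mM) stimulation; lower signal means less secretion.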
HT1080 IDH1KD tx: kills HT-1080 cells with IDH1 knockdown. HT-1080 IDH1 knockdown viability, ATP luminescence, 48 h. AID 686971. Potency, µM (titrated, usually from 46.1 µM), usual class: cytotoxic. 360,000 compounds, 2% hits
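CellTiter-Glo luminescence after 48 h compound exposure at 37 degrees C of IDH1-knockdown HT-1080 cells in 5% FBS RPMI. %Activity scaled between DMSO wells and cell-free media wells, with curves fitted and assigned curve classes.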
DT40 TDP1 no CPT: qHTS for Inhibitors of human tyrosyl-DNA phosphodiesterase 1 (TDP1): qHTS in cells in absence of CPT | DT40 Tdp1-/- hTDP1 cells, no CPT, ATP luminescence, 48 h | Potency, µM (titrated, usually from 46.2 µM), usual class: inhibitors | 420,000 compounds, 15% hits; note: nearly all actives have a fitted effect of over 55% in size
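Cells were dispensed at 400 per well, compounds added by pin tool, plates incubated ≥48 hr at 37 °C, then CellTiter-Glo added for 30 min at room temperature before luminescence reading. Line: DT40 Tdp1-/- complemented with hTDP1; camptothecin omitted.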
DT40 TDP1 CPT: DT40-hTDP1 cell growth loss with CPT | Potency, µM (highest dose often 46.2 µM), hits mostly inhibitors | 420,000 compounds, 12% hits | chicken DT40 Tdp1-/-;hTDP1 cells + 20 nM CPT, ATP luminescence, 48 h; note: nearly all actives have a fitted effect of over 55% in size
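Chicken DT40 Tdp1-/- cells complemented with human TDP1, 400 cells/well, exposed to compounds plus 20 nM camptothecin for at least 48 h at 37 C; viability read as ATP content by CellTiter-Glo luminescence.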
ALOX12 inh: blocks human arachidonate 12S-lipoxygenase | P18054 | purified 12hLO, xylenol orange hydroperoxide absorbance | Potency, µM (series often up to 108 µM), actives largely listed as inhibitors | 580,000 compounds, 1.1% hits | AID 1671190
Target sequence (P18054 whole entry, looked up): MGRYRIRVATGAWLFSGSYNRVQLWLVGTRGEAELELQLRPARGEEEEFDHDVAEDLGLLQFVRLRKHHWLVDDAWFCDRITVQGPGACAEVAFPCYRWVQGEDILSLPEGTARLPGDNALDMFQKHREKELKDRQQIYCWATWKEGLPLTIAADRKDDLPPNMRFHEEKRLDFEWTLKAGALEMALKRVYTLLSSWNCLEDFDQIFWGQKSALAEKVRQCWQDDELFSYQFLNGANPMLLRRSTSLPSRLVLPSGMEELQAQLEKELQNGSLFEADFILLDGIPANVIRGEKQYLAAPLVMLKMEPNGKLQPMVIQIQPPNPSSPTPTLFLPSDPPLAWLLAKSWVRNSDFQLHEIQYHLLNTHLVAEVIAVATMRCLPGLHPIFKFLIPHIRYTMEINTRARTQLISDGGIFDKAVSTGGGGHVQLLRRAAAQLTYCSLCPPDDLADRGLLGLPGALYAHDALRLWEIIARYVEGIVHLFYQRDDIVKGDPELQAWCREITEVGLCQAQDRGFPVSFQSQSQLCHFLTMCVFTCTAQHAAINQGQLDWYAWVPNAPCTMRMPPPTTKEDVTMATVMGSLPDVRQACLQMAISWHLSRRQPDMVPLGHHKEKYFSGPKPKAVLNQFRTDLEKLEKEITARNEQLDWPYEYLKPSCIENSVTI
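Purified human 12hLO at 150 nM in 25 mM Hepes, 0.01% Triton X-100, pH 7.0, preincubated 15 min at room temperature with compound. Reaction started with 40 uM arachidonic acid, 30 min at room temperature. Hydroperoxide measured by Fe-xylenol orange, 573/405 nm absorbance ratio.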
HT1080-NT tox: kills 2HG-producing HT-1080-NT fibrosarcoma cells; HT-1080-NT fibrosarcoma viability, CellTiter-Glo ATP luminescence, 48 h; Potency, µM (series often up to 46.1 µM), hits mostly cytotoxic; 360,000 compounds, 1.6% hits; AID 686970;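 note: NT is the 2HG producing partner of a matched IDH1 knockdown line; nearly all actives have a fitted effect of over 55% in size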
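Read-out is CellTiter-Glo luminescence after 10 minutes at room temperature, following 48 hours' compound treatment of HT-1080-NT cells (750 cells/well, RPMI, 5% FBS, 37 degrees C).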
A number is an active result; 0 = inactive; ? = inconclusive; - = no result given; [ ] = another dose, or the depositor's remark. Unless noted, calls come from the whole dose curve; as a rule, active = well fitted curve in the direction sought with a large enough effect; inconclusive = small, poorly fitted or top-dose-only effect, or another doubt; inactive = no such curve, though single readings can be large; an effect the other way counts as inactive or inconclusive.

SMILES	IL-1B inflam inh	HT1080 IDH1KD tx	DT40 TDP1 no CPT	DT40 TDP1 CPT	ALOX12 inh	HT1080-NT tox
CC(=O)Nc1ccc(NC(=O)CSc2nc3ccccc3nc2N2CCC(C)CC2)cc1	0	0	?	0	0	0
COc1ccccc1N1CCN(c2ncnc3c2cnn3-c2cccc(Cl)c2)CC1	-	-	?	?	0	-
CCOc1ccc(NS(=O)(=O)c2ccc3[nH]cc(C(=O)NCc4ccco4)c(=O)c3c2)cc1	-	-	0	0	?	-
CNC(=O)NC(=O)C(C)SC(C)c1ccc(F)cc1 (configuration not stated)	-	-	-	-	0	-
OC(c1ccccc1)c1nc(Nc2ccc(Cl)cc2F)n[nH]1 (configuration not stated)	-	-	-	-	0	-
CSCC(=O)N1CC[C@H](NC(=O)NC2CCCCC2)[C@H]1C(=O)N[C@H](Cc1c[nH]c2ccccc12)C(N)=O	-	-	-	-	0	-
CCCC(C)N(C)Cc1nnc(-c2ccc(Br)s2)o1 (configuration not stated)	-	-	-	-	0	-
CCOc1ccc(NC(=O)CN(c2ccccc2OCC)S(=O)(=O)c2ccccc2)cc1	-	-	18µM	?	0	-
CCOc1ccc(Br)cc1C1C(C#N)=C(N)Oc2cc3c(cc21)OCO3 (configuration not stated)	-	-	-	-	7.08µM	-
Cc1ccc2c(c1)-c1onc(C(=O)N3CCN(c4cccc(C)c4C)CC3)c1CO2	-	-	-	-	0	-
COc1cccc(C(=O)N2CCC(N3C[C@H](O)C[C@H]3C(=O)NCc3ccccc3)CC2)c1	-	-	-	-	0	-
O=C(CSC1=N/C(=C/c2ccc(Cl)c(Cl)c2)C(=O)N1c1ccccc1F)NC1CC1	0	0	16.4µM	16.4µM	0	0
N#CC(=C(O)c1ccc(Cl)cc1Cl)c1nc2cc(Cl)ccc2c(=O)[nH]1	-	-	-	-	22µM	-
CCC(=O)Nc1ccccc1-c1nc2ccccc2n(C(C)C(=O)Nc2ccc(OC)cc2)c1=O (configuration not stated)	-	-	15µM	?	0	-
C=CCc1ccc(O)c(-c2ccc(O)c(CC=C)c2)c1	?	0	18µM	?	?	0
CCCC#Cc1cnc2c(c1)C(=O)N([C@H](C)CO)C[C@@H](C)[C@H](CN(C)S(=O)(=O)c1cccc(OC)c1)O2	?	0	10µM	?	?	0
CN1CCCN(Cc2nc(-c3cccc(C(F)(F)F)c3)no2)CC1	0	0	16µM	?	0	0
C=CCn1c(SCC(=O)NC2CCCC2)nc2scc(-c3ccco3)c2c1=O	0	?	?	?	45µM	?
COc1ccc(S(=O)(=O)N2CCOC23CCN(S(=O)(=O)c2ccc(Cl)cc2)CC3)cc1	0	0	?	?	0	0
COc1cc(/C=C(\C#N)C(=O)c2c(C)[nH]c3ccccc23)cc(OC)c1OC	0	0	?	0	?	0
Cc1nc2ccccc2nc1SCC(=O)N(C)C(C)c1ccc(F)cc1 (configuration not stated)	-	-	-	-	0	-
COc1cccc(NC(=O)c2sc3nc(N4CCOCC4)c4c(c3c2N)CC(C)(C)OC4)c1	-	-	6.5µM	5.8µM	0	-
COC(=O)[C@]1(Cc2ccccc2)N[C@H](CN(C)C(=O)C2CCCCC2)[C@@H]2C(=O)N(C)C(=O)[C@@H]21	0	0	0	0	0	0
COc1ccc(-c2ccc3c(c2)C2CC3CCN2)cc1 (configuration not stated)	0	0	0	0	?	0
CCN1C(=O)c2ccccc2Sc2ccc(NC(=O)Nc3cc(C)cc(C)c3)cc21	-	-	6.5µM	12µM	?	-
SMILES	IL-1B inflam inh	HT1080 IDH1KD tx	DT40 TDP1 no CPT	DT40 TDP1 CPT	ALOX12 inh	HT1080-NT tox
CC1=NOC2(CCCN(C(=O)Cc3ccccc3)C2)C1 (configuration not stated)	-	-	-	-	0[12.5 µM]	-
CCOC(=O)c1ccc(-c2ccc(/C=C(\C#N)c3nc4ccc(C)cc4[nH]3)o2)cc1	-	-	2.6µM	23µM	?	-
COC(=O)[C@@H](CC(C)C)NC(=O)Nc1cccc(OC)c1	-	-	-	-	0	-
CC(C)(O)C#Cc1ccc(N2C(c3ccsc3)=Cc3ccc(F)cc3C2c2c[nH]c3ccc(C#N)cc23)cc1 (configuration not stated)	0	23.1µM	?	5.17µM	?	?
NC(=O)CC(NC(=O)c1cccc(Br)c1)c1ccc(N2CCN(c3ccccn3)CC2)c([N+](=O)[O-])c1 (configuration not stated)	0	0	13µM	15µM	?	0
CCOC(=O)c1[nH]c(C)c(C(=O)N2CCN(c3ccc(OC)cc3)CC2)c1C	0	0	?	0	0	0
COc1ccc(-c2nc(S(=O)(=O)c3ccc4c(c3)OCCO4)c(N3CCN(C)CC3)o2)cc1	-	-	-	-	35µM	-
Cc1c(Cl)cccc1-n1nc(C)c2c(C)cc(=O)n(CC(=O)NCc3ccccc3)c21	-	-	0	0	0	-
OC(c1ccc(Cl)c(Cl)c1)c1ncc(-c2ccc(Cl)cc2)[nH]1 (configuration not stated)	?	?	?	?	0	?
COc1cc(C(=O)OCC(=O)Nc2nnc(-c3ccccc3)o2)cc(OC)c1OC	0	0	0	0	0	0
COc1ccc(CNC(=O)c2cc(NC(C)=O)cc3nc(C)ccc23)c(OC)c1	-	-	-	-	0	-
CCn1c(=O)c(CCC(=O)NCC2CCCO2)c(C)c2c(C)nn(-c3ccccc3)c21 (configuration not stated)	0	0	?	16µM	0	0
Cc1ccn2c(-c3n[nH]c(=S)n3C)c(C)nc2c1	0	0	0	0	44.7µM	0
CC(C)(CNC(=O)COc1ccccc1Cc1ccccc1)N1CCOCC1	-59	0	?	?	?	0
O=C(NC1CCCCC1)C1CCCN(S(=O)(=O)c2cccc3cccnc23)C1 (configuration not stated)	0	0	?	?	0	0
CCOc1ccc2nc(N3CCC(C(=O)N4CCN(C5CCCCC5)CC4)CC3)sc2c1	0	0	?	8.2µM	0	0
CCOc1ccc2nc(NC(=O)C3CCCN(S(=O)(=O)c4cccc5nonc45)C3)sc2c1 (configuration not stated)	0	?	16µM	?	0	0
Nc1nc(-c2ccccc2)[nH]c(=O)c1N	0	0	?	25.9µM	0	0
CCN(C(=O)CN1C(=O)S/C(=C\C=C\c2ccccc2)C1=O)C1CCS(=O)(=O)C1 (configuration not stated)	0	0	1.5µM	1.8µM	0	0
Cc1ccc(CCC(=O)O)c(C)c1	-	-	-	-	0	-
O=C(CC[C@H]1O[C@@H](n2cnc3c(NC(=O)c4ccccc4)ncnc32)[C@H](O)[C@@H]1O)NCCCN1CCCC1=O	0	0	0	0	0	0
O=C(CC1CCCN(c2cnn(CC3CC3)c(=O)c2)C1)NCc1ccccc1 (configuration not stated)	-	-	-	-	0	-
O=C(c1ccccc1)c1cc2ccc(O)cc2oc1=O	0	?	0	?	?	?
Cn1ncc2c(NCCc3ccccc3)nc(Cl)nc21	0	0	20.6µM	23.1µM	0	0
CS(=O)(=O)N1CC2(CCCN(Cc3cccnc3)C2)Cc2ccccc21 (configuration not stated)	-	-	-	-	0[6.33 µM]	-
C[C@@H]1CN(C2(C(=O)NCc3n[nH]c4c3CCC4)Cc3ccccc3C2)C[C@H](C)O1	-	-	-	-	0	-
CC1CN(S(=O)(=O)c2cccc(C(=O)Nc3cc(Cl)ccc3N3CCOCC3)c2)CC(C)O1 (configuration not stated)	0	0	15µM	?	0	0
CCS(=O)(=O)c1ncc(Cl)c(C(=O)Nc2ccc(S(=O)(=O)N3CCCC(C)C3)cc2)n1 (configuration not stated)	-104.4	4.61µM	2.31µM	0.92µM	0	2.59µM
O=C(Cc1ccc(Br)cc1)NCc1nnc2ccc(-c3ccccc3)nn12	-	-	-	-	0	-
Cc1ccc(NC(=O)N2CCC(N3CCN(Cc4ccccc4)C(=O)C3=O)CC2)cc1Cl	-	-	15µM	?	0	-
